# Compound activity: PubChem BioAssay, Center for Chemical Genomics, University of Michigan
# Dicer processing: inhibitors of human Dicer processing of pre-microRNA | cat-ELCCA pre-miR-21 Dicer processing, chemiluminescence; hits give high values | z-score at 25 µM | hit rate 6% among 47,000 | AID 1347074; in the data active = z-score above about 3, passing the limit was not always enough;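 note: plate controls were vehicle for no effect and no enzyme for full effect; higher signal means more uncleaved substrate so more Dicer inhibition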
# The depositor's hits bear a star. The entries come from a sample that favours hits as a whole.
SMILES,Dicer processing
c1ccc(-c2c(-c3ccccc3)n(Cc3ccco3)c3ncn4nc(-c5ccco5)nc4c23)cc1,5.57*
COc1ccc(CN2CCC(N3CCCCC3)CC2)cc1Br,3.74*
COCCCN1C(=O)C(=O)/C(=C(\O)c2ccccc2)C12C(=O)N(C)c1ccccc12 (centres undefined),3.9*
CCc1nnc(NC(=O)CSc2nnnn2-c2ccccc2)s1,1.79
CN(C)c1cccc2c(S(=O)(=O)NCc3ccc(S(N)(=O)=O)cc3)cccc12,-0.46
COC(=O)c1sc(SC)c2c1CC(C)(C)C/C2=N\OC(=O)c1ccc(Cl)cc1,3.31*
CSc1nnc2c(n1)OC(C(=O)c1ccccc1)Nc1ccccc1-2 (centres undefined),0.97
CCCN1C(=O)C(O)(CC(=O)c2c(C)n[nH]c2C)c2cc(Br)ccc21 (centres undefined),3.23*
COc1cc(-c2nc3sc4c(c3c(=O)[nH]2)CCCC4)ccc1OC(=O)c1cccs1,-0.22
O=C(O)c1cccc2c1NC(c1ccc(Br)cc1)C1C3CCC(C3)C21 (centres undefined),0.67
COc1ccccc1C(=O)Oc1ccc2oc(=O)sc2c1,2.24
O=c1cc(C(F)(F)F)[nH]c2cc(Cl)cc(Cl)c12,-0.02
CC1CC(NC(=O)CC#N)CC(C)(C)C1 (centres undefined),-2.11
COC(=O)Cc1nc(NC(=O)c2nc(-c3ccccc3)oc2C)sc1C,0.09
c1coc(CNc2nc3ccccc3n2CCN2CCCCC2)c1,6.13*
CC(=O)ON1C(=O)c2cccc3cccc(c23)C1=O,1.23
Cn1c(=O)oc2cc(S(=O)(=O)Nc3ccc(O)cc3)ccc21,0.87
COc1ccc(N2CCN(c3oc(COc4ccc(F)cc4)nc3C#N)CC2)cc1,-0.86
O=c1c(NC2CCCCC2)c(NC2CCCCC2)c1=O,5.91*
Cc1ccc(NC(=O)c2ccc(CSc3ccc(Cl)cc3)cc2)c(O)c1,-0.25
COc1ccc(/C=N/n2cnc3c(sc4nc(C)cc(C)c43)c2=O)cc1,-0.11
Cc1ccc2c(c1)c1c(n2CC(O)CNCc2ccccc2)C(=O)CCC1 (centres undefined),-1.34
O=C(CCc1ccccc1)N1CCC(c2ccccc2)C1 (centres undefined),-1.42
COc1ccc(/C=C(\C#N)c2ccc([N+](=O)[O-])cc2)cc1[N+](=O)[O-],3.48*
O=C1c2ccccc2OCC1c1ccccc1 (centres undefined),1.05
SMILES,Dicer processing
C=CCSc1nnc2c(n1)OC(c1ccc(OC(C)=O)c(OCC)c1)N(C(C)=O)c1ccccc1-2 (centres undefined),0.64
COC(=O)c1scc2c(SCc3ccccc3)cc(C(F)(F)F)nc12,5.03*
O=[N+]([O-])c1cccnc1N/N=C/c1ccc(O)cc1,0.23
CCOC(=O)Cc1csc(-c2ncc(C(F)(F)F)cc2Cl)n1,-0.1
CN1CN=C(SCc2ccc(C#N)cc2)NC1,-1.04
CC(O)C(O)[C@H]1CNc2nc(N)[nH]c(=O)c2N1 (some centres undefined),-1.66
C=CCNc1nc(C2(C)CC3(CC(C)OC3=O)C(=O)O2)cs1 (centres undefined),3.48*
CC(=O)N(C)c1ccc(NC(=O)c2sc3ccccc3c2Cl)cc1,2.22
CSc1nc(C)nc(N/C=C(\C#N)S(C)(=O)=O)n1,-0.72
CN1C(=O)c2ccccc2S(=O)c2cc([N+](=O)[O-])ccc2S1(=O)=O (centres undefined),-0.3
O=C1NN=C2C3CCC4CC12CC1(C3)C(=O)NN=C41,-1.69
CC(=O)Nc1ccc(S(=O)(=O)NCCN2CCNC2=O)cc1Cl,0.81
CC(C)C(=O)N(c1ccc2oc(=O)sc2c1)S(=O)(=O)c1cccs1,0.37
COc1ccc(-c2cc(C(F)(F)F)n3nc(N)nc3n2)cc1,1.88
O=C(CSc1nc(-c2ccccc2)cc(=O)[nH]1)NC1CCCC1,-0.27
CCOC(=O)CCc1ccc2c(c1)NC(c1ccc(N(C)C)cc1)O2 (centres undefined),0.16
N#Cc1c(F)ccc(NC(=O)Nc2ccc(Cl)cc2)c1F,-0.58
Cc1cccc(S(=O)(=O)Nc2ccc(-c3cn4cccc(C)c4n3)cc2)c1,10.4
C#CCOc1ccc(C2C3=C(CC(C)(C)CC3=O)NC3=C2C(=O)CC(C)(C)C3)cc1,-1.73
CCOC(=O)c1sc(S(C)=O)c2c1CCc1cnoc1-2 (centres undefined),-0.52
COc1ccccc1NC(=O)Nc1nn(C)c2cccc(N(C)C)c12,-2.72
CN(C)CC(O)Cn1c2ccc(Br)cc2c2cc(Br)cc(Br)c21 (centres undefined),-1.12
CC(C)n1c(SCc2ccccc2F)nc2c1c(=O)n(C)c(=O)n2C,-0.32
COc1nc2ccccc2nc1CCC(=O)O,3.79*
CCOC(=O)/C(=N\Nc1ccc(C(C)=O)cc1)c1csc(N)n1,-0.33
C=C(C)n1c(=O)n(-c2ccc(C(F)(F)F)cc2[N+](=O)[O-])c2ccccc21,-6.61
CCCC(C1C(=O)CC(C)(C)CC1=O)C1C(=O)CC(C)(C)CC1=O,-1.41
Cc1cc(C)n2nc(SC/C(N)=N/O)nc2n1,1.26
CC(=O)n1nc(-c2cccnc2)nc1N,5.53*
Cc1ccc(C2/C(=C(\O)c3ccc(Cl)cc3)C(=O)C(=O)N2CCCN2CCOCC2)cc1 (centres undefined),0.63
